# Keap1-Nrf2 PPI: disrupts human Keap1 binding to Nrf2 peptide; Q14145; Keap1 Kelch-Nrf2 peptide fluorescence polarization, 1536-well; inhibition, % at 9.4 µM; 340,000 compounds, 0.15% hits; AID 504523; in the data active = inhibition above about 12%; inconclusive = no clear call, values can overlap the other calls; inactive = below about 7.3%;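 also: human Keap1 Kelch domain with fluorescein labeled Nrf2 9mer peptide probe; 0% = neutral control wells and 100% = peptide positive control; higher means more block of Keap1 binding to Nrf2 peptide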
# Target sequence (Q14145 whole entry, looked up, the tested form may be a part): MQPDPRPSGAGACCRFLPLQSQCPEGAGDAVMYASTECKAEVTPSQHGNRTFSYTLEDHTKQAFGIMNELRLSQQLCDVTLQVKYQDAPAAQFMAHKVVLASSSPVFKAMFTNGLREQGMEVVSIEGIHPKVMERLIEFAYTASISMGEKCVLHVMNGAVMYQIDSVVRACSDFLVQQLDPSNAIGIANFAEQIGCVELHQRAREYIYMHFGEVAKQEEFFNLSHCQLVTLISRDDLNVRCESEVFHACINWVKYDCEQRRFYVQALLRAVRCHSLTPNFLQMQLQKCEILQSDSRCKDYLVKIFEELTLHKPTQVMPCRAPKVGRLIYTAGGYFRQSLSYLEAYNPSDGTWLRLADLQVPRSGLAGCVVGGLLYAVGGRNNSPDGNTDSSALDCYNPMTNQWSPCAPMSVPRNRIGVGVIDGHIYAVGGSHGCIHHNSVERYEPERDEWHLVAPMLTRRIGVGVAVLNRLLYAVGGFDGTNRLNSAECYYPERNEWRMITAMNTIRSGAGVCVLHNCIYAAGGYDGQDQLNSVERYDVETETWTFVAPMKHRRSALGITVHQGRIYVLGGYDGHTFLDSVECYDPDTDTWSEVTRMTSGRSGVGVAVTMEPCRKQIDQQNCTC
# MEX-5 binding: C. elegans MEX-5 TCR-2 RNA binding activity | activity score (negative = inhibition of binding), % at 10 µM | Q9XUB2 | 300,000 compounds, 0.38% hits | MEX-5/FITC-TCR2 RNA binding, fluorescence polarization; hits give low values | AID 1832;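 active = inhibition past about -25% in most replicates, and total fluorescence under double the plate's negative control median, limit read from the data; inconclusive = replicates evenly split on the limit, or fluorescence at least double controls; inactive = too little inhibition in most replicates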;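 also: 0% = DMSO and -100% = 5 µM competing unlabeled TCR2 RNA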
# E coli Lon inh: inhibitors of E. coli Lon protease. 360,000 compounds, 0.42% hits. AID 602123. P0A9M0. purified E. coli Lon protease, fluorescence polarization. inhibition, % at 7.94 µM; in the data active = inhibition above about 13%, passing the limit was not always enough;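 also: 0% = enzyme with probe and DMSO and 100% = no enzyme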
# Bcl-xL primary: inhibitors of human Bcl-xL | AID 2129 | 320,000 compounds, 0.7% hits | inhibition, % at 10.9 µM | GST-Bcl-xL / FITC-Bim BH3 peptide fluorescence polarization;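 active = inhibition above the mean of all tested compounds plus 3 SD, cutoff set per campaign, cut at about 30% in these data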;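 also: 0% = DMSO wells and 100% = unlabeled Bim-BH3 peptide competitor; inhibitors lower millipolarization by displacing the labeled peptide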
# LANA DNA inh: inhibitors of KSHV LANA C-terminal domain DNA binding; MBP-C-LANA/FAM-LBS DNA binding, fluorescence polarization; inhibition, % at 9 µM; 340,000 compounds, 0.078% hits;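 active = highest replicate inhibition at or above 60% at 9 µM, even if other replicates fall short; inactive = all replicates below 60% inhibition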;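 also: 0% = neutral control wells and 100% = 4 µM acridine orange control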
# GLD-1 TGE inh: GLD-1-TGE RNA interaction inhibition (C. elegans) | Q17339 | 320,000 compounds, 0.44% hits | inhibition, % at 5.96 µM | purified GLD-1 + fluorescein TGE RNA, fluorescence polarization;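 active = percent inhibition above a per-plate cutoff, the plate mean of test compounds plus 3 SD, cut at about 30% in these data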;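 also: 0% = DMSO wells with GLD-1 and probe and 100% = wells lacking GLD-1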
# eLon confirm: E. coli Lon inhibition confirmation; shares compounds with E coli Lon inh; purified E. coli Lon, fluorescence polarization; 1,400 compounds, 31% hits; inhibition, % at 7.94 µM; AID 602230; in the data active = inhibition above about 16%;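 also: 0% = enzyme with probe and DMSO and 100% = no enzyme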
# Active calls of the source: *; ? = inconclusive; / = no result given; + = active, no number. Compounds with a hit are over-represented: about 1.2% of the library has one in this group of screens.
SMILES,Keap1-Nrf2 PPI,MEX-5 binding,E coli Lon inh,Bcl-xL primary,LANA DNA inh,GLD-1 TGE inh,eLon confirm
COC(=O)c1ccccc1NC(=O)N[C@@H](C)C(=O)OC,-5.0,2.4,16.3*,3.1,-0.1,4.1,0.7
N#Cc1c(NCCN)nc(-c2ccccc2)c2c1CCCC2,-4.5,5.3,-2.9,2.2,-1.5,-0.1,/
O=C(COC(=O)c1nc(Cl)ccc1Cl)Nc1ncc(Cl)cc1Cl,-5.4,-7.5,77.4*,12.3,-0.2,7.6,-7.2
CC(=O)/C(C[N+]1(C)CCCCC1)=N\O,-4.9,2.3,22.6*,-4.7,-1.9,2.6,-1.5
Clc1ccccc1N=Nc1ccccn1,14.4*,/,+,/,28.4,/,10.1
Cc1cc(C(=O)COc2cccc([N+](=O)[O-])c2)c(C)n1C1CC1,-1.9,/,-5.6,-8.3,2.1,-2.9,/
O=C(CN1C(=O)NC2(CCCCC2)C1=O)Nc1ccc2[nH]c(=O)[nH]c2c1,-1.8,/,40.1*,9.3,0.6,0.3,-7.8
COc1ccc(NC(=O)CN(C)C(=O)/C=C/c2ccc(OCc3ccccc3)cc2)cc1,0.3,0.7,19.2*,-0.2,-1.3,5.2,-7.7
Cc1cccn2c(=O)c3cc(C(=O)NCC4CCCO4)c(=N)n(CCN4CCOCC4)c3nc12 (stereo not given),1.7,-6.3,6.6,0.3,-3.6,-8.0,/
CC(NC(=O)C1CCCN1C(=O)OC(C)(C)C)C(=O)OCc1ccccc1 (stereo not given),/,/,-7.7,/,/,/,/
O=C(CCCn1c(=O)c2sccc2n(Cc2cc(=O)n3ccccc3n2)c1=O)NCc1ccco1,-4.3,0.6,15.4*,-0.4,-2.0,6.4,0.5
O=C(CCN1C(=O)C2CC=C(Cl)CC2C1=O)N1CCCCC1 (stereo not given),5.1,-40.6*,29.2*,54.2*,10.4,57.9*,52.2*
O=C(c1cccc(N2C(=O)c3ccccc3C2=O)c1)N1CCCCCC1,-3.3,0.3,-11.5,-0.6,0.4,0.4,/
c1ccc(C2OC3c4cccc5cccc(c45)C3N2c2ccccc2)cc1 (stereo not given),-3.5,1.3,56.3*,10.1,2.2,7.8,1.9
Cc1ccc(CNC(=O)c2ccc3c(=O)c(O)c(-c4ccc(C)cc4)[nH]c3c2)cc1,2.8,-1.4,0.1,1.8,1.8,1.6,/
CSc1cccc(NC(=O)CCCn2c(=O)c3cccn3c3cccnc32)c1,4.9,-1.6,-0.9,3.7,-1.8,-4.0,/
Oc1c(N=Nc2nn[nH]n2)ccc2ccccc12,/,/,48.1*,/,/,/,25.2*
CC(=O)c1ccc(NC(=O)CN2C(=O)NC3(CCc4ccccc43)C2=O)cc1 (stereo not given),2.9,/,18.9*,/,-1.2,0.8,-1.1
COc1cc(C(O)P(=O)(OC2CCCCC2)c2ccc(N(C)C)cc2)cc(OC)c1OC (stereo not given),0.5,1.0,8.0,5.9,0.6,0.9,/
CCOC(=O)[C@H]1[C@H]2COc3ccc(OC)cc3[C@@H]2N2C(=O)CN(Cc3ccc(F)cc3)C(=O)[C@@]12C,2.9,/,7.6,1.0,-1.6,-3.3,/
COc1cccc(C2C3CN(C)CC=C3C(C#N)=C(N)C2(C#N)C#N)c1OC (stereo not given),9.6,-66.6*,52.8*,115.6*,36.5,77.6*,16.4*
O=S(=O)(c1ccc(F)cc1)N1CN(Cc2ccco2)c2nc3ccccc3nc21,2.7,1.0,44.0*,28.1,5.7,19.9,-37.4
CC(=O)N/N=C/c1cc(C(C)C)cc(/C=N/NC(C)=O)c1O,?,-3.0,69.4*,93.1*,32.2,143.3*,100.5*
COc1ccc(C(=O)[C@H]2[C@H]3C(=O)N(c4ccccc4)C(=O)[C@H]3C3C=CC=NN32)cc1 (stereo not given in full),/,0.3,4.4,19.7,/,9.2,/
O=C(CCN1C(=O)C2C3C=CC(C3)C2C1=O)N1CCCCC1 (stereo not given),-3.0,1.0,4.6,7.9,-1.0,-1.3,/
SMILES,Keap1-Nrf2 PPI,MEX-5 binding,E coli Lon inh,Bcl-xL primary,LANA DNA inh,GLD-1 TGE inh,eLon confirm
CCOC(=O)C1CCN(CC(=O)Nc2cc(S(=O)(=O)N3CCCCC3)ccc2Cl)CC1,-1.1,/,23.1*,/,-1.1,/,3.3
O=c1oc2ccccc2c(O)c1Sc1c(O)c2ccccc2oc1=O,-2.8,/,27.7*,/,1.2,/,34.5*
CC1CCCCN1CCNC(=O)c1cnn2ccccc12 (stereo not given),-1.3,-4.3,14.3*,5.4,1.6,1.9,-35.7
Cc1cc(C(=O)COC(=O)c2cccc(O)c2)c(C)n1C1CC1,-4.1,/,27.9*,-1.4,0.2,5.5,-34.3
O=C(CCN1C(=O)C2CCCCC2C1=O)Nc1ccc(Br)cc1F (stereo not given),-1.1,2.0,-18.0,-0.7,0.7,4.1,/
O=C(Nc1cccc(Cl)c1Cl)c1csc([C@@H]2O[C@H](CO)[C@H](O)[C@H](O)[C@H]2O)n1,/,/,14.8*,/,/,/,1.9
C[C@@H]1COC(=O)[C@@H](CC(=O)OC(C)(C)C)C/C=C\C[C@H](CC(=O)N(CCO)Cc2ccccc2)C(=O)N1,-1.8,/,6.6,/,-0.7,2.4,/
CCN(CC)S(=O)(=O)c1cc(NC(=O)C(C)OC(=O)c2[nH]c(C)c(C(C)=O)c2C)ccc1C (stereo not given),-4.3,-0.4,5.0,5.2,0.3,-0.4,/
[O-][n+]1ccccc1/C=C/c1ccccc1,-0.1,1.9,-7.8,2.8,-0.2,1.4,/
CC(=O)N1CCc2c(sc(NC(=O)C3CCCN3S(=O)(=O)c3cccs3)c2C(N)=O)C1 (stereo not given),0.2,-35.4*,40.5*,67.1*,25.2,115.5*,13.9
Cc1c(C)n(C)c2ccc(C(=O)NCCCN3CCOCC3)cc12,-2.0,1.0,56.5*,3.3,1.3,1.9,-2.1
Cc1ccc(C(=O)N2CCCN(c3nc4cc5c(cc4cc3C#N)OCO5)CC2)cc1,-0.5,-4.8,73.1*,87.2*,5.8,58.3*,5.2
CC(C)CN(C(=O)C1=NN(c2ccccc2)C(=O)CC1)c1c(N)n(Cc2ccccc2)c(=O)[nH]c1=O,2.6,/,-0.8,0.0,-0.3,1.6,/
C[C@H](CO)N1C[C@H](C)[C@@H](CN(C)Cc2ccc(Cl)c(Cl)c2)OCc2cnnn2CCCC1=O,/,/,4.2,/,/,/,/
CC(NC(=O)C1=CC=CN2CCS(=O)(=O)N=C12)c1ccc(Cl)c(Cl)c1 (stereo not given),-8.9,/,12.3,/,0.0,-0.6,/
CCC(C(=O)NC1CCCC1)N(Cc1ccco1)C(=O)CNS(=O)(=O)c1ccccc1 (stereo not given),-1.2,2.8,17.0*,3.8,-1.5,-5.3,8.3
O=S(=O)(c1ccccc1)N1CCN(Cc2ccccc2)c2ccccc21,-5.9,/,34.1*,/,-0.8,/,-1.1
O=S(=O)(c1cccs1)N1CN(Cc2ccc(F)cc2)c2nc3ccccc3nc21,-6.9,/,4.8,3.1,0.1,6.2,/
Cc1ccc(C(=O)CSc2nnc(C3CC3)n2C2CC2)s1,0.1,/,-3.2,0.4,-1.0,1.0,/
O=C1c2cccc3cccc(c23)C(=O)N1CCN1CCN(CC(O)COCc2ccc(Cl)cc2)CC1 (stereo not given),-1.1,-8.2,11.0,5.9,0.4,2.8,/
Cc1oc2ccc(O)cc2c1C(=O)c1ccccc1,1.7,-1.2,-1.7,-2.2,0.0,-0.1,/
COc1cc(C(CC(=O)N2CCCC2)c2c(OC)cc(OC)c3ccc(=O)oc23)cc(OC)c1OC (stereo not given),-1.2,-38.6*,37.0*,35.6*,15.7,55.4*,13.9
Cc1ncc(CO)c(CNc2ccc(-c3nc4ccccc4[nH]3)cc2)c1O,-4.4,0.1,-8.3,/,8.1,/,/
CC(=O)N1CCc2c(sc(NC(=O)C3CCN(S(=O)(=O)c4cccs4)CC3)c2C(N)=O)C1,0.2,-2.9,-38.7,5.7,4.1,28.3,/
